Reference: PubChem BioAssay (EPA / NIEHS)
Where “and” joins values, the source holds several entries; their conditions need not be identical. Equal values may be shown once. Where a structure was tested more than once in an assay, its records may differ in their call. Calls of active or inactive are those of the source. The calls were made as follows: active = hit-call score of the fitted dose curve at least 0.9, where 1 is the maximum; inactive = score below 0.9.

target: Nuclear respiratory factor 1 (Homo sapiens) (UniProt Q16656); test: ATG_NRF1_CIS: Attagene CIS-FACTORIAL HepG2 Assay for human Nuclear Respiratory Factor 1 (NRF1) Orphan Gene (AID 2282987); settings: HepG2 NRF1 cis-element reporter, Attagene multiplex; actives raise or lower the signal
Experimental: ATG_CIS is a cell-based, multiplexed-readout assay that uses HepG2, a human liver cell line, with measurements taken at 24 hours after chemical dosing in a 24-well plate.ATG_NRF1_CIS is one of 52 assay component(s) measured or calculated from the ATG_CIS assay. It is designed to make measurements of mRNA induction, a form of inducible reporter, as detected with fluorescence intensity signals by Reverse transcription polymerase chain reaction (RT-PCR) and Capillary electrophoresis technology.Data from the assay component ATG_NRF1_CIS was analyzed into 1 assay endpoint. This assay endpoint, ATG_NRF1_CIS, was analyzed with bidirectional fitting relative to DMSO as the negative control and baseline of activity. Using a type of inducible reporter, measures of mRNA for gain or loss-of-signal activity can be used to understand the reporter gene at the transcription factor-level as they relate to the gene NRF1. Furthermore, this assay endpoint can be referred to as a primary readout, because this assay has produced multiple assay endpoints where this one serves a reporter gene function. To generalize the intended target to other relatable targets, this assay endpoint is annotated to the dna binding intended target family, where the subfamily is nuclear respiratory factors.
Human liver HepG2 cells are transiently transfected with multiple reporter transcription units (MRTUs) in 6-well plates using FuGene 6 reagent (Roche; 3 ml FuGene/1 mg DNA). The MRTU constructs are regulated by a cis-regulating element (promoter). […] A major difference between the CIS and TRANS system is that in CIS activities of endogenous TFs are measured, whereas the TRANS assay evaluates changes in activities of exogenous, chimeric NR-Gal4 proteins. […] At the end of 24 hour incubation, total RNA was isolated using TriZol reagent (Invitrogen). The isolated RNA is then reverse-transcribed using oligo(dT) primer and Mo-MLV reverse transcriptase (Invitrogen) with DNAse I (Ambion) treatment for 30 min. The one-tenth of the produced cDNA was amplified by PCR using Taq DNA polymerase (Invitrogen) and two reporter sequence-specific primers. The PCR products were fluorescently labeled by primer extension with 6-arboxyfluorescein (6-FAM) 5'-labeled reporter sequence-specific primer (2 min at 95 C, 20 s at 68 C and 10 min at 72 C) and these products were digested with 5U of HpaI (New England Biolabs) for 2h at 37 C. The fragments were purified using Qiaquick PCR columns (Qiagen), analyzed on an ABI 3130xL genetic analyzer (Applied Biosystems) with peak positions identified by using a set of X-rhodamine (ROX)-labeled MapMarker1000 molecular weight standards (BioVentures). The raw capillary electrophoresis data was processed using Attagraph software (Attagene).

Sequence of Nuclear respiratory factor 1 (Homo sapiens) (Q16656 whole entry, looked up): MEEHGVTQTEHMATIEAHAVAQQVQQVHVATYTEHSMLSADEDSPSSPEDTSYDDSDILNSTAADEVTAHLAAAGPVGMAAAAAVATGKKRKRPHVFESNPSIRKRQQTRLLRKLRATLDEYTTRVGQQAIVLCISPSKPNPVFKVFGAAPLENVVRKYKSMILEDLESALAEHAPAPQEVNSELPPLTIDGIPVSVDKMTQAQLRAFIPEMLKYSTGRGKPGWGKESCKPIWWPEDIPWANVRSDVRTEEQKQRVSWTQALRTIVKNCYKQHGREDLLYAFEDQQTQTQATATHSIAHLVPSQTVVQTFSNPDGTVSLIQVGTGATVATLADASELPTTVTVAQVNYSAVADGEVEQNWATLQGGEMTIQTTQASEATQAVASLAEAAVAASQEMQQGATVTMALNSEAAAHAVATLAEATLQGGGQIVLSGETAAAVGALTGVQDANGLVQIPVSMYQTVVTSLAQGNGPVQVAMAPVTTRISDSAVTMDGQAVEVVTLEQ

| Compound | outcome | AC50 |
| --- | --- | --- |
| Cn1cc[nH]c1=S | inactive | – |
| CCOC(N)=O | inactive | – |
| O=C(NO)C1(NS(=O)(=O)c2ccc(Oc3ccc(F)cc3)cc2)CCOCC1 | inactive | – |
| CCCCCCOC(=O)CC(CC(=O)OCCCCCC)(OC(=O)CCC)C(=O)OCCCCCC | inactive | – |
| Cn1c(=O)c2[nH]cnc2n(C)c1=O | inactive | – |
| NC(=O)N1c2ccccc2C=Cc2ccccc21 | inactive | – |
| OCc1c[nH]c2ccccc12 | inactive | 27.2 µM (active) |
| c1ccc2ncccc2c1 | inactive | – |
| c1ccc2c(c1)-c1cccc3c1c-2cc1ccccc13 | inactive | – |
| OC[C@H]1O[C@@](CO)(O[C@H]2O[C@H](CO)[C@@H](O)[C@H](O)[C@H]2O)[C@@H](O)[C@@H]1O | inactive | – |
| CCCCCCCCCCCCCCCCOS(=O)(=O)O | inactive | – |
| O=C(N[C@H](CO)[C@H](O)c1ccc([N+](=O)[O-])cc1)C(Cl)Cl | inactive | – |
| NC(=O)NN=Cc1ccc([N+](=O)[O-])o1 | inactive | – |
| COc1cc(C(C)C)c2c(c1)S(=O)(=O)N(COc1cc(=O)n3cccc(OCCN4CCCCC4)c3n1)C2=O | inactive | – |
| OCc1ccccc1 | inactive | – |
| CCN(CC)C(=S)SSC(=S)N(CC)CC | – | 175 µM (active) |
| CCCCCCCCN(C)C | inactive | – |
| OC(Cn1cncn1)(Cn1cncn1)c1ccc(F)cc1F | inactive | – |
| CCOc1ccc2[nH]cc(C(=O)NCc3ccccc3)c(=O)c2n1 | inactive | – |
| NNC(=O)c1ccncc1 | inactive | – |

| Compound | outcome | AC50 |
| --- | --- | --- |
| NCC(F)(F)C(F)(F)C(F)(F)C(F)(F)F | inactive | – |
| CC(C)CCCCCCOC(=O)C1CCCCC1C(=O)OCCCCCCC(C)C (stereo not given) | inactive | – |
| CCCCCOC(C)=O | inactive | – |
| O=C(O)c1cccc(C[C@@H]2COc3ccc(OCc4nc5cc(F)ccc5s4)cc3[C@@H]2O)c1 | inactive | – |
| NC(=O)N(O)[C@@H]1COc2cc(OCc3ccccc3)ccc21 | inactive | – |
| NC(N)=O | inactive | – |
| Cc1ncc([C@@H](CCCCCCc2ccc3c(n2)NCCC3)CC(=O)O)cn1 | inactive | – |
| OC(O)(C(F)C(O)(O)C(F)(F)F)C(F)(F)F | – | 38.6 µM (active) and 72.7 µM (active) |
| CCCCCCCC/C=C\CCCCCCCC(=O)OC[C@@H](O)[C@H]1OC[C@H](O)[C@H]1O | inactive | – |
| C=CCc1cc(S(=O)(=O)c2ccc(O)c(CC=C)c2)ccc1O | – | 33.4 µM (active) |
| FC(F)(F)C(F)(F)C(F)(F)C(F)(F)C(F)(F)C(F)(F)I | inactive | – |
| CNC(C)=O | inactive | – |
| CCc1ccc(O)c(C(C)(C)C)c1 | inactive | – |
| C[Si](C)(C)C(F)(F)C(F)(F)C(F)(F)F | inactive | – |
| FC(F)(F)COC(OCC(F)(F)F)OCC(F)(F)F | inactive | – |
| CCCC(CCC)C(=O)O | inactive | – |
| CCCCN1C(=O)[C@@H]([C@H](O)C2CCCCC2)NC(=O)C12CCN(Cc1ccc(Oc3ccc(C(=O)O)cc3)cc1)CC2 | inactive | – |
| O=S(=O)(O)c1ccc(N=Nc2c(O)ccc3cc(S(=O)(=O)O)ccc23)cc1 | inactive | – |
| CCCOc1ccc(S(=O)(=O)N2CCN(CC)CC2)cc1-c1nc2c(CC)n(Cc3ccccn3)nc2c(=O)[nH]1 | inactive | – |
